Assay results reported in PubChem BioAssay (NCI).
The panel holds about 83,000 compounds, 20% with a hit somewhere; the sample as a whole holds those more often.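 Step 1: grow cells in 96-well plates. Step 2: add test compound at a single concentration. Step 3: incubate 48 h. Step 4: record percent growth.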 Unmarked numbers belong to inactive results. Active and inactive are the calls of the source. The calls were made as follows: active = growth percent below 10; inactive = the rest.

Test system: MDA-MB-468 breast
Test: NCI-60 one-dose screen, 48 h (100 = growth as untreated, 0 = no growth, -100 = all killed)
Conditions: 10 µM unless noted

SMILES | growth
Cc1nnc(-c2cc3c(ccc4ccccc43)oc2=O)c2cn(-c3ccc(Cl)cc3)nc12 | 96.4%
O=C1c2c(O)cc(O)cc2O[C@@H](c2ccc(O)cc2)[C@@H]1c1c(O)cc(O)c2c(=O)cc(-c3ccc(O)c(O)c3)oc12 | 113%
Nc1cc(Cl)cc2cccnc12 | 92.7%
Nc1cc(C(=O)O)cc(C(=O)O)c1 | 112%
N#CC1=C(N)Oc2cc(N)ccc2C1c1cccnc1 (stereo not given) | 97.9%
O=C1NC(=O)c2ncccc21 | 93.8%
COc1cc(/C=C2\Oc3cc(OCCCN4CCCC4)ccc3C2=O)cc(OC)c1 | 42.3%
O=c1c(Cc2ccc(F)cc2)cc(-c2ccccc2)nn1C/C(=N/O)c1ccccc1 | 41.2%
COc1ccccc1-c1nc2ccc3[nH]ncc3c2c2c1CCCC2 | 47.4%
N=c1c2c(-c3ccccc3)c(-c3ccccc3)n(Cc3ccccc3)c2ncn1CCCO | -0.433% (active)
FC(F)(F)c1cc(N2CCCCC2)nc(NCCCNc2ccnc3cc(Cl)ccc23)n1 | 1.13% (active)
Cn1nc(-c2ccccc2)c2c(-c3ccccc3)onc2c1=O | 15.1%
O=C1c2cc(Cl)ccc2S(=O)(=O)c2c(NCCCNCCO)nc3ccccc3c21 | -14.1% (active)
Nc1nc(I)c2ncn(C3OC(CO)C(O)C3O)c2n1 (stereo not given) | 115%
O=C1Nc2ccc(Cl)cc2/C1=N/N=C(c1ccccc1)c1ccccc1 | 107%
Cc1ccc(S(=O)(=O)N(c2ccc(Cl)cc2)c2ccc(Br)cc2C(=O)O)cc1 | 95.9%
C[C@@H](Oc1ccc(C(=O)NS(=O)(=O)C(C)(C)C)cc1C(F)(F)F)c1ccc(Oc2ccccc2)cn1 | -13.5% (active)
CCOC(=O)C1=C(c2ccccc2)N=C2SC=C(c3ccc(Cl)cc3)N2C1c1ccc(Cl)cc1 (stereo not given) | 41.3%
Cc1cc(-c2ccccc2)c(C)n1Cc1ccc(Cl)cc1 | 27.7%
C=CC(C)C(C)(C)O (stereo not given) | 106%

SMILES | growth
COc1ccc(C(=O)N2c3ccccc3Sc3ccccc32)c(F)c1 | -13.7% (active)
CN1CCN(C(=O)[C@]23CCC(C)(C)C[C@H]2C2=CC[C@@H]4[C@@]5(C)C/C(=C/c6cccnc6)C(=O)C(C)(C)[C@@H]5CC[C@@]4(C)[C@]2(C)CC3)CC1 | 34.3%
CC(C)(C)[Si](C)(C)OC1[C@@H](CNC(=O)NC(=O)NC(N)=O)O[C@@H](n2cnc3c(NC(=O)Nc4ccccc4)ncnc32)[C@H]1O[Si](C)(C)C(C)(C)C (stereo not given in full) | 99.1%
O=C1[C@H]2Cc3c([nH]c4ccccc34)[C@H](c3ccc(Br)cc3)N2C(=O)CN1C1CCN(CC2CCCCC2)CC1 | 80.1%
COc1cccc(NC(=O)c2sc3nc4c(cc3c2N)C(O)CCC4)c1 (stereo not given) | 48.6%
CCn1c2ccc(/C=N/N(C)S(=O)(=O)CCN(C)C)cc2c2cc(/C=N/N(C)S(=O)(=O)CCN(C)C)ccc21 | 40.4%
CCOC(=O)c1ccc(N2C(=O)C(Cl)(c3ccccc3)C2c2ccco2)cc1 (stereo not given) | 65.9%
CCCCCN1C=C/C(=C\C(=O)N(C)c2ccc(Br)cc2)c2ccccc21 | 73.8%
OCCNCCNC(Cc1ccc(Cl)cc1)c1ccccc1 (stereo not given) | 86.4%
OCc1cnc2ccccc2c1NC1CCCCCC1 | 59.8%
CCCCCCCCCCCCCCCCCC[S+](C)CC (stereo not given) | -42.5% (active)
O=C(O)c1cc(C(F)(F)F)cc(C(F)(F)F)c1 | 109%
CO[C@]12C=C/C(=C(/C(=O)OCc3cccnc3)C(=O)CCCCCCCC[C@@]3(OC)C=C/C(=C(/C(=O)OCc4cccnc4)C(=O)CCCCCCCC1)O3)O2 | -4.86% (active)
Cc1ccc(C(=O)O)o1 | 112%
CC1(C)CC(=O)NC1=O | 100%
CC(=O)N(C)c1ccc(Nc2ccc(Nc3ccc(N(C)C(C)=O)cc3)c3c2C(=O)c2ccccc2C3=O)cc1 | 30.9%
CC(=O)OC/C=C(/C)C[P+](c1ccccc1)(c1ccccc1)c1ccccc1 | 1.61% (active)
CCCCN(CCCC)c1cc(C(=O)CCCCCN)c2ccccc2n1 | 84.5%
CC1=C[C@H]2c3c(c(O)c(O)c4oc5cc(O)ccc5c(=O)c34)[C@H](c3cc(O)c(O)c4oc5cc(O)ccc5c(=O)c34)[C@H]2C(C)(C)C1 | 34.3%
Cc1cc(-c2ccccc2)on1 | 109%
